From PubChem BioAssay
Pf growth 96h: Primary qHTS for delayed death inhibitors of the malarial parasite plastid, 96 hour incubation. Potency, µM (doses to about 28.7 µM), without a hit: at the highest dose activity change, negative = inhibition, hits mostly inhibitors. hit rate 6.9% among 320,000. AID 504834, 2011. P. falciparum luciferase reporter growth, 96 h
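P. falciparum expressing integrated firefly luciferase grown in erythrocytes (2% hematocrit, 0.05% parasitemia final) with compounds for 96 hours at 37 C, 5% CO2. Growth inhibition read as loss of luminescence after adding luciferase detection reagent.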
HCV inh: qHTS Assay for Inhibitors of Hepatitis C Virus (HCV). Huh7.5.1 HCVcc-Cre infection, luciferase reporter, 44 h. Potency, µM (highest dose often 41.8 µM), for the others: top-dose activity change, negative = inhibition, usual class: inhibitors. hit rate 3.4% among 340,000. AID 651820, 2012
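Seed cells (1,000/well) for 4 h; treat with compound and infect with HCVcc-Cre, moi about 0.5. Incubate 44 h, then detect luciferase activity.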
AmpC detergent: qHTS Inhibitors of AmpC Beta-Lactamase (assay with detergent); P00811; AmpC hydrolysis of nitrocefin, absorbance 480 nm, 0.01% Triton; Potency, µM (series often up to 114 µM), inactives show at the highest dose activity change, negative = inhibition, usual class: inhibitors; hit rate 0.041% among 370,000;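 note: 0% = no-compound wells and -100% = no-enzyme wells; nearly all actives have a fitted effect of over 25% in size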
Target sequence (P00811 whole entry, looked up): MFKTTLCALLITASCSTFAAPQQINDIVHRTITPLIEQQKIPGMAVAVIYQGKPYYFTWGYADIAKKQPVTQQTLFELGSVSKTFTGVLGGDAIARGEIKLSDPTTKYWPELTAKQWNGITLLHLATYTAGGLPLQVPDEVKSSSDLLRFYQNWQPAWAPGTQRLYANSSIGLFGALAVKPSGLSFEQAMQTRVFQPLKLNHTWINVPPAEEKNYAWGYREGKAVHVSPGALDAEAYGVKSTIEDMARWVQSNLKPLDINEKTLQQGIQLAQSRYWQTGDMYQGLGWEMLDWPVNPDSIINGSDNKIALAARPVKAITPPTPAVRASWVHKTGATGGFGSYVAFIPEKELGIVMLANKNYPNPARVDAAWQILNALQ
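20 mM phosphate pH 7.0 + 0.01% (detergent screen) or 0.0001% Triton X-100; 5.3 nM AmpC reagent; cpd preinc 15 min RT; nitrocefin (800 uM stock) to start; A480 q20 s × 4 min; Activity was normalised to no-enzyme and no-compound control wells.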
AMA1-RON2 inh: qHTS for Inhibitors of AMA1-RON; Towards Development of Antimalarial Drug Lead: Primary Screen; Plasmodium falciparum AMA1 (3D7) - RON2 peptide interaction; AlphaScreen AMA1-biotinylated RON2 peptide binding; Potency, µM (titrated, usually from 58.2 µM), inactives show at the highest dose activity change, negative = inhibition, usual class: inhibitors; hit rate 0.2% among 360,000; AID 720542, 2013;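 note: 0% = vehicle wells and -100% = peptide control; nearly all actives have a fitted effect of over 45% in size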
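AMA1 (3D7) with his tag at 25 nM final met compounds first, then biotinylated RON2 peptide at 25 nM; detection used donor plus acceptor beads, 10 µg/mL apiece, read by AlphaScreen after 30 min at room temperature.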
AmpC no deterg: qHTS Inhibitors of AmpC Beta-Lactamase (assay without detergent); AmpC nitrocefin hydrolysis, absorbance 480 nm, 0.0001% Triton; Potency, µM (top dose mostly 57.1 µM), for the others: top-dose activity change, negative = inhibition, actives largely listed as inhibitors; P00811; hit rate 0.52% among 330,000;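 note: plate controls were no compound for no effect and no enzyme for full effect; nearly all actives have a fitted effect of over 20% in size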
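20 mM phosphate pH 7.0 + 0.01% (detergent screen) or 0.0001% Triton X-100; 5.3 nM AmpC reagent; cpd preinc 15 min RT; nitrocefin (800 uM stock) to start; A480 q20 s × 4 min; Activity was normalised to no-enzyme and no-compound control wells.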
Pf growth 48h: Primary qHTS for delayed death inhibitors of the malarial parasite plastid, 48 hour incubation. P. falciparum luciferase growth in erythrocytes, 48 h. Potency, µM (top dose mostly 28.7 µM), without a hit: at the highest dose activity change, negative = inhibition, actives largely listed as inhibitors. hit rate 5.9% among 310,000
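Firefly luciferase activity from engineered P. falciparum reports growth; inhibitors lower the luminescent signal. Cultures contained 2% hematocrit erythrocytes at 0.1% final parasitemia.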
Active calls of the source: *; [ ] = remark or other dose. Compounds with a hit are over-represented: about 11% of the library has one in this group of screens. Calls come from the whole dose curve; as a rule, active = well fitted curve in the direction sought with a large enough effect; inconclusive = small, poorly fitted or top-dose-only effect, or another doubt; inactive = no such curve, though single readings can be large; an effect the other way counts as inactive or inconclusive. Unless noted, % is set by controls: 0 for no effect and ±100 for the full control effect; potency is the fitted concentration of half-maximal effect.

How did CCOC(=O)c1ccccc1NC(=O)NC(C)c1c(-n2cccc2)sc(C)c1C (stereo unspecified) do in these assays?
AmpC detergent: -3%

What do the screens show for `COc1ccccc1Cn1cc(C(=O)c2ccc(C)cc2)c(=O)c2cc(C)ccc21`?
AmpC detergent: -1%

Results for Cn1c(=O)c2c(ncn2CC(=O)Nc2cc(Cl)cc(Cl)c2)n(C)c1=O ?
AmpC detergent: -10%

How did COc1ccc(OC)c(C2C(C(=O)Nc3ccc(F)cc3)=C(C)Nc3nc(CCCO)nn32)c1 (stereo unspecified) do in these assays?
Pf growth 96h: 23%; HCV inh: 15%; AmpC detergent: -3%; AMA1-RON2 inh: 12%; AmpC no deterg: 8.9µM*; Pf growth 48h: 11%

How did O=C(NCc1ccccc1)C1CCN(c2nc(-c3ccccc3)nc3c2CCC3)CC1 do in these assays?
Pf growth 96h: 19%; HCV inh: inconclusive; AmpC detergent: 5%; AMA1-RON2 inh: -6%; AmpC no deterg: 23%; Pf growth 48h: inconclusive

Results for Cn1ccnc1CN1CCCCC1C(=O)Nc1ccc(Oc2cccnc2)cc1 (stereo unspecified) ?
Pf growth 96h: 13µM*; HCV inh: -7%; AmpC detergent: inconclusive; AMA1-RON2 inh: 107%; AmpC no deterg: 3%; Pf growth 48h: inconclusive

Results for CC(C)(C)c1ccc(Oc2cccc(C3CC(=O)C(C4NCCc5ccccc54)C(=O)C3n3cncn3)c2)cc1 (stereo unspecified) ?
Pf growth 96h: 14%; HCV inh: -2%; AmpC detergent: 3%; AMA1-RON2 inh: 29%; AmpC no deterg: 75%; Pf growth 48h: 1.2µM*

Results for COc1cccc2c1OCC(C(=O)O)C2 (stereo unspecified) ?
Pf growth 96h: 33%; HCV inh: -4%; AmpC detergent: 8%; AMA1-RON2 inh: -5%; AmpC no deterg: -22%; Pf growth 48h: -6%

Results for CCOC(=O)c1c(C)[nH]c(C(=O)Nc2cc(OCC)c(N3CCOCC3)cc2OCC)c1C ?
Pf growth 96h: 15µM*; HCV inh: inconclusive; AmpC detergent: -12%; AMA1-RON2 inh: -16%; AmpC no deterg: -6%; Pf growth 48h: 2.9µM*

How did COC(=O)c1ccc(NC(=O)NCCn2nnc3cc(S(=O)(=O)N(C)C)ccc32)cc1 do in these assays?
AmpC detergent: -3%

How did Cc1nc(COc2ccc(C(=O)Nc3ccccc3N3CCOCC3)cc2)cs1 do in these assays?
Pf growth 96h: inconclusive; HCV inh: 11µM*; AmpC detergent: -10%; AMA1-RON2 inh: -10%; AmpC no deterg: 82%; Pf growth 48h: -19%

What do the screens show for `Cc1ccccc1C(=O)N1CCN(C(c2ccccc2)c2ccccc2)CC1`?
Pf growth 96h: 5.9µM*; HCV inh: inconclusive; AmpC detergent: 7%; AMA1-RON2 inh: -11%; AmpC no deterg: 48%; Pf growth 48h: 10µM*

What do the screens show for `O=C(CSc1nnc(CNC(=O)c2cccs2)o1)Nc1ccc(Br)cc1`?
Pf growth 96h: 13µM*; HCV inh: 13%; AmpC detergent: -12%; AMA1-RON2 inh: -11%; AmpC no deterg: -28%; Pf growth 48h: 7%
